In PubChem BioAssay (NCI):
The panel holds about 83,000 compounds, 20% with a hit somewhere; the sample as a whole holds those more often.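 Note: values are percent growth. 100 is the growth of untreated cells, values between 100 and 0 indicate rising inhibition; between -100 and 0 indicates cell death.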 The source made the active and inactive calls. Rule for the calls: active = growth percent below 10; inactive = the rest.

Assays:
Assay in all cases: NCI-60 one-dose screen, 48 h (100 = growth as untreated, 0 = no growth, -100 = all killed)
Details in all cases: 10 µM unless noted
SK-MEL-2 melanoma = tested on: SK-MEL-2 melanoma
EKVX NSCLC = tested on: EKVX NSCLC
SN12C renal = tested on: SN12C renal
UO-31 renal = tested on: UO-31 renal
TK-10 renal = tested on: TK-10 renal
ACHN renal = tested on: ACHN renal
CAKI-1 renal = tested on: CAKI-1 renal
A498 renal = tested on: A498 renal
CCRF-CEM leukemia = tested on: CCRF-CEM leukemia
MOLT-4 leukemia = tested on: MOLT-4 leukemia
RPMI-8226 leukemia = tested on: RPMI-8226 leukemia
OVCAR-5 ovarian = tested on: OVCAR-5 ovarian
OVCAR-4 ovarian = tested on: OVCAR-4 ovarian
SK-OV-3 ovarian = tested on: SK-OV-3 ovarian
IGROV1 ovarian = tested on: IGROV1 ovarian
OVCAR-3 ovarian = tested on: OVCAR-3 ovarian
HS 578T breast = tested on: HS 578T breast
NCI/ADR-RES ovarian = tested on: NCI/ADR-RES ovarian
OVCAR-8 ovarian = tested on: OVCAR-8 ovarian
SR leukemia = tested on: SR leukemia

Measured: growth

CCOc1c(B(O)O)cccc1-c1nc2ccc3[nH]ncc3c2c2c1CCCC2
active: CAKI-1 renal -26.9%
inactive: SK-MEL-2 melanoma 113% | EKVX NSCLC 47.5% | SN12C renal 62.7% | UO-31 renal 29.9% | TK-10 renal 19.7% | ACHN renal 51.1% | A498 renal 61.8% | CCRF-CEM leukemia 44% | MOLT-4 leukemia 28.8% | RPMI-8226 leukemia 39.5% | OVCAR-5 ovarian 74.7% | OVCAR-4 ovarian 93.3% | SK-OV-3 ovarian 72% | IGROV1 ovarian 77.6% | OVCAR-3 ovarian 113% | HS 578T breast 34.5% | NCI/ADR-RES ovarian 62.7%

CCN1C(=O)N(CC)C2Nn3c(s/c(=C4\C(=O)N(CCC(C)C)c5ccccc54)c3=O)=NC21 (stereo not given)
inactive: SK-MEL-2 melanoma 87.7% | EKVX NSCLC 67.1% | SN12C renal 89.3% | UO-31 renal 54.3% | TK-10 renal 38.3% | ACHN renal 67.6% | CAKI-1 renal 51.3% | A498 renal 72.9% | CCRF-CEM leukemia 57.1% | MOLT-4 leukemia 85.5% | RPMI-8226 leukemia 73.7% | OVCAR-5 ovarian 102% | OVCAR-4 ovarian 63.5% | SK-OV-3 ovarian 98.7% | IGROV1 ovarian 63.8% | OVCAR-3 ovarian 75.8% | HS 578T breast 81.4% | NCI/ADR-RES ovarian 57.8%

CC(=O)OC[C@H]1OC(Sc2sc(C(=O)c3ccc(Cl)cc3)c(N)c2-c2nc3ccccc3s2)[C@H](OC(C)=O)[C@@H](OC(C)=O)[C@@H]1OC(C)=O (stereo not given in full)
inactive: SK-MEL-2 melanoma 104% | EKVX NSCLC 80.4% | SN12C renal 54.7% | UO-31 renal 79.4% | TK-10 renal 134% | ACHN renal 67.4% | CAKI-1 renal 77.1% | A498 renal 87.8% | CCRF-CEM leukemia 70.9% | MOLT-4 leukemia 97% | RPMI-8226 leukemia 73% | OVCAR-5 ovarian 87.3% | SK-OV-3 ovarian 90.5% | IGROV1 ovarian 70.9% | OVCAR-3 ovarian 103% | HS 578T breast 71.4% | NCI/ADR-RES ovarian 78.7%

CSc1ncccc1C(=O)OCC(=O)Nc1oc(C)c2c(C)n[nH]c(=O)c12
inactive: SK-MEL-2 melanoma 92.5% | EKVX NSCLC 71% | SN12C renal 103% | UO-31 renal 91.7% | TK-10 renal 102% | ACHN renal 106% | CAKI-1 renal 112% | A498 renal 116% | CCRF-CEM leukemia 79% | MOLT-4 leukemia 99.4% | OVCAR-8 ovarian 98.6% | OVCAR-5 ovarian 94.3% | OVCAR-4 ovarian 104% | SK-OV-3 ovarian 96% | OVCAR-3 ovarian 106% | HS 578T breast 104% | NCI/ADR-RES ovarian 102%
active: IGROV1 ovarian -4.78%

O=C(N/N=C/c1c(Cl)cccc1Cl)c1ccc(C(F)(F)F)nc1Nc1cccc(C(F)(F)F)c1
active: SN12C renal 1.33% | UO-31 renal 1.91% | TK-10 renal 1.46% | ACHN renal -15.7% | A498 renal -5.26% | CCRF-CEM leukemia -8.45% | MOLT-4 leukemia -12.9% | OVCAR-3 ovarian -58% | NCI/ADR-RES ovarian -4.2%
inactive: SK-MEL-2 melanoma 26% | EKVX NSCLC 16.9% | CAKI-1 renal 13.8% | OVCAR-8 ovarian 18.7% | OVCAR-5 ovarian 20.5% | OVCAR-4 ovarian 13.1% | SK-OV-3 ovarian 15% | IGROV1 ovarian 12.4% | HS 578T breast 11.4%

O=C(CCCCCCSc1nc(-c2ccccc2)cc(-c2ccccc2)n1)NO
active: CCRF-CEM leukemia 2.47% | MOLT-4 leukemia 5.23% | NCI/ADR-RES ovarian 0.776%
inactive: SK-MEL-2 melanoma 74% | EKVX NSCLC 57.1% | SN12C renal 70.1% | UO-31 renal 22.3% | TK-10 renal 27.2% | ACHN renal 23% | CAKI-1 renal 13.7% | A498 renal 50% | OVCAR-8 ovarian 27.6% | OVCAR-5 ovarian 38.9% | OVCAR-4 ovarian 59.1% | SK-OV-3 ovarian 47.8% | IGROV1 ovarian 36.9% | OVCAR-3 ovarian 40% | HS 578T breast 43.1%

CCN(CC)c1ccc(C2=NN(C(C)=O)C(c3cc(OC)c(OC)c(OC)c3)C2)cc1 (stereo not given)
inactive: SK-MEL-2 melanoma 31.8% | EKVX NSCLC 29.8% | SN12C renal 38.5% | TK-10 renal 39.9% | ACHN renal 40.3% | CAKI-1 renal 21% | CCRF-CEM leukemia 12.6% | OVCAR-5 ovarian 39% | OVCAR-4 ovarian 46.9% | SK-OV-3 ovarian 31.5%
active: UO-31 renal -19% | A498 renal -22.1% | SR leukemia -23.6% | IGROV1 ovarian -45.1% | OVCAR-3 ovarian -64.8% | HS 578T breast -12.2% | NCI/ADR-RES ovarian -23.9%

CC(C)c1cc(C(C)C)c(S(=O)(=O)Oc2ccc(NC(=O)c3ccc(Cl)cc3)cc2)c(C(C)C)c1
inactive: SK-MEL-2 melanoma 31.3% | EKVX NSCLC 19.4% | SN12C renal 21.4% | UO-31 renal 29.9% | TK-10 renal 42.5% | ACHN renal 15.4% | CAKI-1 renal 21.6% | A498 renal 17.7% | CCRF-CEM leukemia 25.2% | SR leukemia 25.9% | RPMI-8226 leukemia 16.4% | OVCAR-5 ovarian 86.4% | OVCAR-4 ovarian 39.6% | SK-OV-3 ovarian 78.2% | IGROV1 ovarian 47.1% | OVCAR-3 ovarian 31.6% | HS 578T breast 39.5% | NCI/ADR-RES ovarian 35.6%

CN(C)c1ccc(/C=N\Nc2cc(=O)[nH]c3ccc(Cl)cc23)cc1
inactive: SK-MEL-2 melanoma 91.2% | EKVX NSCLC 85.7% | SN12C renal 104% | UO-31 renal 67.9% | TK-10 renal 127% | ACHN renal 95.2% | CAKI-1 renal 90.9% | A498 renal 123% | CCRF-CEM leukemia 95.4% | RPMI-8226 leukemia 93.2% | OVCAR-8 ovarian 93.4% | OVCAR-5 ovarian 101% | SK-OV-3 ovarian 82.9% | IGROV1 ovarian 75.3% | OVCAR-3 ovarian 108% | HS 578T breast 82.8% | NCI/ADR-RES ovarian 99.8%

O=C1/C(=C/c2ccc(F)cc2)Sc2c(Br)cccc21
inactive: SK-MEL-2 melanoma 63.5% | EKVX NSCLC 87.9% | SN12C renal 62.7% | UO-31 renal 42% | TK-10 renal 111% | ACHN renal 76.5% | CAKI-1 renal 81.5% | A498 renal 92.9% | CCRF-CEM leukemia 86.2% | SR leukemia 50.5% | OVCAR-8 ovarian 64.9% | OVCAR-5 ovarian 101% | OVCAR-4 ovarian 82.3% | SK-OV-3 ovarian 84.1% | OVCAR-3 ovarian 86.3% | HS 578T breast 80.3% | NCI/ADR-RES ovarian 71.9%

CCCCCCCCCCCCCCCCCCOc1ccccc1CCCOP(=O)(O)OCC[N+](C)(C)C
active: TK-10 renal 1.65%
inactive: SK-MEL-2 melanoma 102% | EKVX NSCLC 74.1% | SN12C renal 60.9% | UO-31 renal 68.5% | ACHN renal 84.5% | CAKI-1 renal 43.4% | A498 renal 54.1% | CCRF-CEM leukemia 34% | SR leukemia 11.4% | OVCAR-8 ovarian 64.8% | OVCAR-5 ovarian 75.6% | OVCAR-4 ovarian 89.9% | SK-OV-3 ovarian 85% | IGROV1 ovarian 15.5% | OVCAR-3 ovarian 84.5% | HS 578T breast 93.5% | NCI/ADR-RES ovarian 95.4%

COc1c(C2CC(=O)Nc3c2c(C)nn3-c2nc3ccccc3[nH]2)cc2c(c1OC)OCO2 (stereo not given)
inactive: SK-MEL-2 melanoma 29.6% | EKVX NSCLC 58% | SN12C renal 68.8% | UO-31 renal 45.4% | TK-10 renal 66.9% | ACHN renal 55.8% | CAKI-1 renal 71.6% | A498 renal 22.6% | CCRF-CEM leukemia 11.3% | RPMI-8226 leukemia 53.6% | OVCAR-8 ovarian 52% | OVCAR-5 ovarian 105% | SK-OV-3 ovarian 42% | IGROV1 ovarian 48.8% | OVCAR-3 ovarian 36.1% | HS 578T breast 28.3% | NCI/ADR-RES ovarian 39.8%

N/C(=N\c1nc2ccccc2s1)NC(=O)Nc1cccc2ccccc12
active: A498 renal -10.8% | OVCAR-3 ovarian -14.2% | NCI/ADR-RES ovarian -7.24%
inactive: SK-MEL-2 melanoma 38.7% | EKVX NSCLC 40.2% | SN12C renal 44% | UO-31 renal 53.4% | TK-10 renal 55% | ACHN renal 42.1% | CAKI-1 renal 29.5% | CCRF-CEM leukemia 12.2% | RPMI-8226 leukemia 13.8% | OVCAR-5 ovarian 41.1% | OVCAR-4 ovarian 60.8% | SK-OV-3 ovarian 40.4% | IGROV1 ovarian 33.6% | HS 578T breast 16.6%

COc1ccc(-c2cnc3ccccc3n2)cc1
inactive: SK-MEL-2 melanoma 112% | EKVX NSCLC 88.2% | SN12C renal 93.7% | UO-31 renal 81.9% | TK-10 renal 91.3% | ACHN renal 97.9% | CAKI-1 renal 84.4% | A498 renal 95% | CCRF-CEM leukemia 97.4% | RPMI-8226 leukemia 97.2% | OVCAR-8 ovarian 99.7% | OVCAR-5 ovarian 92.6% | OVCAR-4 ovarian 94.2% | SK-OV-3 ovarian 98.5% | IGROV1 ovarian 94.9% | OVCAR-3 ovarian 103% | HS 578T breast 89.4% | NCI/ADR-RES ovarian 102%

C[C@]12CC[C@@H]3c4cc(OC(F)F)c(OS(N)(=O)=O)cc4CC[C@H]3[C@@H]1CC[C@@H]2OS(N)(=O)=O
active: HS 578T breast 5.84%
inactive: SK-MEL-2 melanoma 36.1% | EKVX NSCLC 19% | SN12C renal 42% | UO-31 renal 42.9% | TK-10 renal 100% | ACHN renal 40.6% | CAKI-1 renal 39.1% | A498 renal 94.8% | CCRF-CEM leukemia 22.9% | MOLT-4 leukemia 20.6% | OVCAR-8 ovarian 46.2% | OVCAR-5 ovarian 94.9% | SK-OV-3 ovarian 44.7% | IGROV1 ovarian 47.6% | OVCAR-3 ovarian 16.2% | NCI/ADR-RES ovarian 11.3%

N#Cc1c(-c2ccccc2)nc(SCC(=O)Nc2nc(-c3ccc(Cl)cc3)cs2)[nH]c1=O
inactive: SK-MEL-2 melanoma 92.3% | EKVX NSCLC 106% | SN12C renal 104% | UO-31 renal 83.2% | TK-10 renal 110% | ACHN renal 103% | CAKI-1 renal 89% | A498 renal 87.7% | CCRF-CEM leukemia 92.2% | MOLT-4 leukemia 89.8% | OVCAR-8 ovarian 99.1% | OVCAR-5 ovarian 90.7% | SK-OV-3 ovarian 85.2% | IGROV1 ovarian 96.5% | OVCAR-3 ovarian 108% | HS 578T breast 88.6% | NCI/ADR-RES ovarian 103%
